Reference: the supplement of paper PMC8387472

Key:
Test in all cases: fraction of 1-bp insertions among edited reads; higher = more 1-bp insertion outcomes
Conditions in all cases: mESC; 2uM; 72 h treatment, harvest day 5
Pemetrexed = compound: Nc1nc2[nH]cc(CCc3ccc(C(=O)N[C@@H](CCC(=O)O)C(=O)O)cc3)c2c(=O)[nH]1 [Pemetrexed]
[1] = compound: Nc1ncnc2c1c(-c1cnc3[nH]ccc3c1)nn2C1CCCC1
[2] = compound: O=C(c1cccc(Cl)c1F)N1CCN(Cc2cccc(Nc3nccs3)n2)CC1
Kenpaullone = compound: O=C1Cc2c([nH]c3ccc(Br)cc23)-c2ccccc2N1 [Kenpaullone]
Genistein = compound: O=c1c(-c2ccc(O)cc2)coc2cc(O)cc(O)c12 [Genistein]
[3] = compound: O=c1cc(N2CCOCC2)oc2c(-c3ccc4c(c3)OCCO4)csc12
Mercaptopurine (6-MP) = compound: S=c1[nH]cnc2nc[nH]c12 [Mercaptopurine (6-MP)]
[4] = compound: S=c1nc[nH]c2nc[nH]c12 [6-Mercaptopurine (6-MP) Monohydrate]

Target | fraction of 1-bp insertions among edited reads (Pemetrexed) | fraction of 1-bp insertions among edited reads [1] | fraction of 1-bp insertions among edited reads [2] | fraction of 1-bp insertions among edited reads (Kenpaullone) | fraction of 1-bp insertions among edited reads (Genistein) | fraction of 1-bp insertions among edited reads [3] | fraction of 1-bp insertions among edited reads (Mercaptopurine (6-MP)) | fraction of 1-bp insertions among edited reads [4]
26.0 (DMSO control at this site: 1-bp insertion 0.518, MH deletion 0.262, edited 0.026) AGGGCGCGCCCCACGCACTCTGCGGCAAGTCCCTCTGCGGCAAGTCCTCGGCCCGGAAGAC | 0.284 | 0.567 | 0.537 | 0.496 | 0.46 | 0.363 | 0.491 | 0.494
35.0 (DMSO control at this site: 1-bp insertion 0.01, MH deletion 0.72, edited 0.098) CCACTTTTAGAGAGGGTGAAAATCATCAGTTATCATCAGGGCAACAAATTGCTTTCTCCTA | 0.0156 | 0.0183 | 0.0381 | 0.0204 | 0.00956 | 0.0278 | 0.0333 | 0.0402
31.0 (DMSO control at this site: 1-bp insertion 0.315, MH deletion 0.329, edited 0.026) ACCTCCACAGGCTGGGTGGCCCGGAGGCTGGGCGGCCCGGAGGCTGGGCTGGGCGAGTATC | 0.0954 |  | 0.127 | 0.173 | 0.102 | 0.138 | 0.178 | 0.208
8.0 GCATGCGTGTTTTGGGACAATGTAGTATACATTTGGGAGGCTCTCAGCTTTTCCCAATAAA | 0.255 | 0.646 |  | 0.441 |  |  |  | 0.442
45.0 (DMSO control at this site: 1-bp insertion 0.017, MH deletion 0.666, edited 0.101) TTACACAGCATGAACTGCTAGGTGATGATGTCAGATTCGGTTTTACTAACTTCTCCAAAAA | 0.0325 | 0.0301 | 0.0412 | 0.0351 | 0.0293 | 0.0264 | 0.0287 | 0.0267
1.0 (DMSO control at this site: 1-bp insertion 0.521, MH deletion 0.323, edited 0.141) GTGTCACAGTGCACGAGTGACGGGATAATGTGCTGACAGGTAATTGATAGGCTTCCAACTT | 0.486 | 0.73 | 0.653 | 0.673 | 0.54 | 0.552 | 0.591 | 0.6
18.0 (DMSO control at this site: 1-bp insertion 0.114, MH deletion 0.789, edited 0.094) GCGCAAGTGCATAAGTTTTTCTTAAGGCGTGCCTTTAAGGCGTGCCTTTGTCGGTCCTGGA | 0.0804 | 0.12 | 0.114 | 0.134 | 0.0973 | 0.0588 | 0.137 | 0.13
41.0 (DMSO control at this site: 1-bp insertion 0.022, MH deletion 0.754, edited 0.115) AAAGAGACAGCAGGTATGAATCCATCTTCCTGACCCTTGGGACCAGCCGGGGCAGTGAAGC | 0.0232 | 0.0155 | 0.0392 | 0.0338 | 0.0158 | 0.0195 | 0.0292 | 0.0487
15.0 GCGCCTCCAATGACCCAGTGGGATCCTACTCCATAATGGGATCCTGGGGATTCCTCGCTCC |  |  |  |  | 0.0821 |  |  | 0.0929
47.0 (DMSO control at this site: 1-bp insertion 0.095, MH deletion 0.585, edited 0.118) GAGTGGTCCCGAGCCAGGAACTGTGTGTGTTGCAGGGGGGCAGTAACTCCCCAACTCCCTC | 0.0508 | 0.158 | 0.144 | 0.101 | 0.0861 | 0.108 | 0.101 | 0.142
25.0 (DMSO control at this site: 1-bp insertion 0.017, MH deletion 0.774, edited 0.143) GGGCCTGAATGGTGTGGACATCTACTCGCTGGTGAGCTGGTGACTGAAAACATTCAGTGGC | 0.0305 | 0.0264 | 0.0219 | 0.0271 | 0.0281 | 0.0315 | 0.0245 | 0.0323
38.0 (DMSO control at this site: 1-bp insertion 0.063, MH deletion 0.487, edited 0.17) GGGCTGGGTGCTAAAATGAGGAGCTCCAAGAAGACTGAGGTGAACCTGGAGGCCCCTGAGC | 0.0448 | 0.104 | 0.0891 | 0.102 | 0.0646 | 0.0742 | 0.0697 | 0.0502
21.0 CGATTGAGAGTCAAACGGGCCAGAAAACTCCGGGAACGGGCCAGAAAACTCCGGGGCATGG | 0.0119 | 0.0122 |  | 0.0245 | 0.0192 | 0.0417 | 0.0152 | 0.0297
39.0 (DMSO control at this site: 1-bp insertion 0.328, MH deletion 0.371, edited 0.204) CTGCACAGTCACTTAGGATAGGAGAAGATGATGTATAGGGTTTAGTGGGAGATGTTGCAAG | 0.395 |  | 0.45 | 0.572 | 0.372 | 0.355 | 0.407 | 0.417
